Laboratory results reported in PubChem BioAssay AID652192 (Johns Hopkins Ion Channel Center, 2013).
Results with a measured potency or affinity are listed apart. Calls of active or inactive are those of the source.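 The calls were made as follows: active = peak inhibition of the KCNQ2 potassium channel over 30% at some tested dose, with a fitted dose response curve; inactive = no inhibition at any dose, or no curve fitted.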

Biological target: Potassium voltage-gated channel subfamily KQT member 2 (Rattus norvegicus) (UniProt O88943)
Test: block of rat KCNQ2 potassium channel – cell-based, FluxOR thallium flux, concentration-response, selectivity assay for TASK1 inhibitor project, SAR follow-up (AID 652192)

Sequence of Potassium voltage-gated channel subfamily KQT member 2 (Rattus norvegicus) (O88943 whole entry, looked up): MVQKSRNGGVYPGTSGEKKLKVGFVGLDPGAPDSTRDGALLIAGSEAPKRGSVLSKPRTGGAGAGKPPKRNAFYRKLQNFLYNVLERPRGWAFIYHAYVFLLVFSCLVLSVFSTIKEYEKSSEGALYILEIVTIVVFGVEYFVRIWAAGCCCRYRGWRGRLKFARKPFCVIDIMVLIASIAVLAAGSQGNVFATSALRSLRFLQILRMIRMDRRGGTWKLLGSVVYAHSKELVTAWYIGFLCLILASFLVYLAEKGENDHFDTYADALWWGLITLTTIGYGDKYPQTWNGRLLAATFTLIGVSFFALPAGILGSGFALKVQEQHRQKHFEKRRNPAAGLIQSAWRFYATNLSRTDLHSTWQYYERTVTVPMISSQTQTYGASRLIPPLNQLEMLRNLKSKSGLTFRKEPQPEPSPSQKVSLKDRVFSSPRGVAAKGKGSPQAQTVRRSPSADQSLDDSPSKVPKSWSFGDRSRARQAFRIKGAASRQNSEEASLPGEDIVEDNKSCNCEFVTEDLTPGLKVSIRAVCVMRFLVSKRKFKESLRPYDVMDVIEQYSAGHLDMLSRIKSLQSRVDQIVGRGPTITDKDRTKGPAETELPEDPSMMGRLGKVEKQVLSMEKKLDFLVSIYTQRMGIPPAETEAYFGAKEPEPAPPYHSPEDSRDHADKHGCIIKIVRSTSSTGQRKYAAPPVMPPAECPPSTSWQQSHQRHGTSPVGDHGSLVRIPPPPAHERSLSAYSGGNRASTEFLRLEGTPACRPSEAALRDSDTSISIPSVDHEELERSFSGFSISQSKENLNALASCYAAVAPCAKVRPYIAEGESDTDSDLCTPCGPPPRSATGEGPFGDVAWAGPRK

| SMILES | outcome |
| --- | --- |
| COc1ccccc1C(=O)Nc1cc(NC(=O)c2ccccc2C(C)C)ccc1F | inactive |
| CCOc1ccccc1NC(=O)c1cccc(NC(=O)c2cccc(Cl)c2)c1 | inactive |
| COc1ccccc1C(=O)Nc1cccc(NC(=O)c2ccccc2OC(F)(F)F)c1 | inactive |
| O=C(Nc1cccc(NC(=O)c2ccc(C(F)(F)F)cc2)c1)c1ccccc1 | inactive |
| Cc1cccc(C(=O)Nc2cccc(NC(=O)c3ccccc3OCC(C)C)c2)c1 | inactive |
| Cc1cccc(C(=O)Nc2cccc(NC(=O)c3cccc(C)c3)c2)c1 | inactive |
| O=C(Nc1cccc(NC(=O)c2ccc(Cl)cc2)c1)c1ccccc1 | inactive |
| CCOc1ccccc1NC(=O)c1cccc(NC(=O)c2ccccc2C)c1 | inactive |
| COc1ccc(F)cc1C(=O)Nc1cccc(NC(=O)c2cccc(C)c2)c1 | inactive |
| O=C(Nc1cccc(NC(=O)c2ccsc2)c1)c1ccccc1 | inactive |
| O=C(Nc1cccc(NC(=O)c2cccc(Cl)c2)c1)c1ccccc1 | inactive |
| CC(C)Oc1ccccc1C(=O)Nc1cccc(NC(=O)c2ccccc2OC(F)(F)F)c1 | inactive |
| Cc1cccc(C(=O)Nc2cccc(NC(=O)c3cccc(Cl)c3)c2)c1 | inactive |
| CCOc1ccccc1NC(=O)c1cccc(NC(=O)c2ccccc2Cl)c1 | inactive |
| Cc1cccc(C(=O)Nc2cccc(NC(=O)c3ccccc3OC(F)(F)F)c2)c1 | inactive |
| CCOc1ccccc1NC(=O)c1cccc(NC(=O)c2ccc(C(F)(F)F)cc2)c1 | inactive |
| O=C(Nc1ccccc1Cl)c1cccc(NC(=O)C2CCCC2)c1 | inactive |
